Assay results as given in PubChem BioAssay (NCATS).
Results filed as inconclusive are left out. Activity calls are given as the source filed them. The call rests on the fitted dose curve; in most records, active means well fitted curve in the direction sought with a large enough effect; inconclusive means small, poorly fitted or top-dose-only effect, or another doubt; inactive means no such curve, though single readings can be large; an effect the other way counts as inactive or inconclusive.

Legend:
[1] = molecular target: Muscarinic acetylcholine receptor M1 (Rattus norvegicus) (UniProt P08482); experiment: qHTS Assay for Antagonists of Acetylcholine Muscarinic M1 Receptor: Measurement of IP-One Response (AID 944); further: nearly all actives have a fitted effect of over 75% in size; further: potency means the concentration at half of the fitted maximal effect
Chain of Muscarinic acetylcholine receptor M1 (Rattus norvegicus) (P08482 whole entry, looked up): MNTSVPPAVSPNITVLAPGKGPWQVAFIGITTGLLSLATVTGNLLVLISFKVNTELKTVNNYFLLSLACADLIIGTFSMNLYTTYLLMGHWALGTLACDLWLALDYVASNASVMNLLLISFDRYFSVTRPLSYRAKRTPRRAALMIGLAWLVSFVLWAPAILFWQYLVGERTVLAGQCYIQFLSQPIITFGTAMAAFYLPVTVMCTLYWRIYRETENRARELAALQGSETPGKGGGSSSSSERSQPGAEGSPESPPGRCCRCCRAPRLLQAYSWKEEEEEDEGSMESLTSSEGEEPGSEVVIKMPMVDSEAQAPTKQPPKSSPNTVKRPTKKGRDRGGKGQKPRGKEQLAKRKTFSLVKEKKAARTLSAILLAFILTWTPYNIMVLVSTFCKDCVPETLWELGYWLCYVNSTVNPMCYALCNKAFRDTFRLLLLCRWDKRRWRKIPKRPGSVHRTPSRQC
In short: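 CHO cells stably expressing rat M1, pretreated 10 min with compound, then stimulated 30 min with carbachol at EC80 (200 nM) in LiCl-containing buffer pH 7.4; IP1 accumulation read by HTRF competition (665/620 nm).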

[2] = Cell Viability - HUV-EC-C (AID 542); further: nearly all actives have a fitted effect of over 35% in size; further: potency means the concentration at half of the fitted maximal effect
In short: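 HUV-EC-C human vascular endothelial cells, 1000/well, exposed to compound for 40 hr at 37 °C in complete medium. Intracellular ATP was read by CellTiter-Glo luminescence. AC50 came from Hill-equation fits of concentration-response data.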

[3] = Cellular Toxicity (caspase-3) SHSY5Y (AID 657)
In short: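 SH-SY5Y human neuroblastoma cells, 1500/well, exposed to compound for 16 hours at 37 °C in complete medium. Caspase-3/7 activity read by Caspase-Glo luminescence after 1 hr at room temperature, normalized to DMSO and 10 uM staurosporine; AC50 from Hill fit.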

[4] = Cellular Toxicity (caspase-3) Mesangial (AID 660)
In short: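 Human renal glomerular mesangial cells, 1000/well, 5 h at 37 C before 16 h compound treatment. Caspase-Glo 3/7 luminescence after 20 min; normalized to DMSO and 100 uM tamoxifen, AC50 from Hill fit.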

[5] = Cellular Toxicity (caspase-3) SK-N-SH (AID 661)
In short: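 Human SK-N-SH neuroblastoma cells, 1500/well, were exposed to compounds for 16 hours at 37 °C. Caspase-Glo 3/7 luminescence was normalized to DMSO (basal) and 10 uM staurosporine (100%), and AC50 came from a Hill fit.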

[6] = Cellular Toxicity (caspase-3) H-4-II-E (AID 663); conditions: Potency: caspase-3 activation; further: potency means the concentration at half of the fitted maximal effect;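 on caspase-3 activation: cells exposed to compound for 16 hr before readout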
In short: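 Rat hepatoma H-4-II-E cells (1500/well) plated 5 hr, then exposed to compound titrations for 16 hr at 37 °C. Caspase-Glo 3/7 luminescence read after 20 min at RT; data normalized to DMSO and 100 uM tamoxifen, AC50 from Hill fits.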

[7] = Cellular Toxicity (caspase-3) N2a (AID 665);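 further: compound exposure lasted 16 h at 37 °C before readout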
In short: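 Mouse N2a neuroblastoma cells, 1500 per well, treated 16 h at 37 °C in complete medium; caspase-3/7 activity by Caspase-Glo luminescence after 1 h. Normalized to DMSO and 10 uM staurosporine; AC50 from Hill fits.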

[8] = Cellular Toxicity (caspase-3) NIH 3T3 (AID 666);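 further: caspase signal read after 16 h compound exposure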
In short: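 Mouse NIH 3T3 fibroblasts (1000/well) treated 16 h at 37 C; caspase-3/7 activity measured by Caspase-Glo 3/7 luminescence after 20 min. Normalized to DMSO and 100 uM tamoxifen; AC50 from Hill fits.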

[9] = MultiTox-Fluor Cytotoxicity Assay - LYMP1-001 - Dead Cells (AID 946)
In short: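 AC50 from Hill fit of concentration-response; data normalized to DMSO (basal) and 15 uM tetraoctylammonium bromide (100%). LYMP1-001 lymphoblastoid cells, 2500/well, 16 hr compound at 37 C; dead-cell protease fluorescence, Ex/Em 485/520.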

[10] = Cell Viability - LYMP1-002 - Assay at 16 hr (AID 948)
In short: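 LYMP1-002 human lymphoblastoid cells, 2500/well, were treated with compounds for 16 hr at 37 C in complete medium. Viability was read as intracellular ATP by CellTiter-Glo luminescence, and AC50 was derived from a Hill fit to concentration-response data.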

[11] = MultiTox-Fluor Cytotoxicity Assay - LYMP1-003 - Dead Cells (AID 961); further: nearly all actives have a fitted effect of over 70% in size; further: potency means the concentration at half of the fitted maximal effect
In short: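 Human lymphoblastoid LYMP1-003 cells (2500/well) were treated with compounds for 16 hr at 37 C in complete medium. Dead-cell protease release was read by bis-AAF-R110 fluorescence (Ex/Em 485/520). AC50 came from Hill fits, normalized to DMSO and 15 uM tetraoctylammonium bromide.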

[12] = Cell Viability - LYMP1-003 - Assay at 24 hr (AID 963); further: potency means the concentration at half of the fitted maximal effect
In short: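 Human lymphoblastoid LYMP1-003 cells, 2500/well, treated 24 h at 37 C in complete medium. Viability read as intracellular ATP by CellTiter-Glo luminescence after 30 min at room temperature; AC50 from Hill-equation fits of qHTS concentration-response.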

[13] = Cell Viability - LYMP2-003 (AID 965);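 further: cells exposed to compounds for 24 h before reading; nearly all actives have a fitted effect of over 50% in size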; further: potency means the concentration at half of the fitted maximal effect
In short: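 Human lymphoblastoid LYMP2-003 cells, 2500/well, exposed to compounds for 24 h at 37 C in complete medium. Viability read as intracellular ATP by CellTiter-Glo luminescence; AC50 from Hill-equation fits of qHTS concentration-response data.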

[14] = Cell Viability - LYMP2-004 (AID 966); further: nearly all actives have a fitted effect of over 65% in size; further: potency means the concentration at half of the fitted maximal effect
In short: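 Lymphoblastoid LYMP2-004 cells, 2500 per well, were preincubated for 5 hr and then treated with compound for 24 h at 37 C in complete medium. Viability was read as cellular ATP by CellTiter-Glo luminescence, and AC50 values were taken from Hill fits to concentration-response data.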

[15] = Cell Viability - LYMP2-023 (AID 975); further: nearly all actives have a fitted effect of over 55% in size; further: potency means the concentration at half of the fitted maximal effect
In short: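 LYMP2-023 human lymphoblastoid cells, 2500/well, preincubated 5 hr at 37 C, then compound-treated 24 hr at 37 C in complete medium. CellTiter-Glo luminescence (ATP) after 30 min at room temperature; AC50 from Hill-equation fits; tetraoctylammonium bromide positive control.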

[16] = Cell Viability - LYMP2-014 (AID 983); further: nearly all actives have a fitted effect of over 50% in size; further: potency means the concentration at half of the fitted maximal effect
In short: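 LYMP2-014 human lymphoblastoid cells, 2500/well, treated 24 h at 37 C in complete medium; viability by CellTiter-Glo ATP luminescence after 30 min at room temperature. AC50 from Hill fits of qHTS concentration-response; tetraoctylammonium bromide positive control.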

[17] = Cell Viability - LYMP2-016 (AID 984); further: nearly all actives have a fitted effect of over 55% in size; further: potency means the concentration at half of the fitted maximal effect
In short: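 Human lymphoblastoid LYMP2-016 cells, 2500 per well, treated with compounds for 24 h at 37 C. Viability read as intracellular ATP by CellTiter-Glo luminescence after 30 min at room temperature; AC50 from Hill fits of concentration-response.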

[18] = Cell Viability - LYMP2-026 (AID 989); further: nearly all actives have a fitted effect of over 50% in size; further: potency means the concentration at half of the fitted maximal effect
In short: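 Human lymphoblastoid LYMP2-026 cells, 2500/well, exposed to compound 24 h at 37 C in complete medium. Viability as intracellular ATP by CellTiter-Glo luminescence; AC50 from Hill fits of qHTS concentration-response.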

[19] = Cell Viability - LYMP1-002 - Assay at 24 hr (AID 993); further: potency means the concentration at half of the fitted maximal effect
In short: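 Human lymphoblastoid LYMP1-002 cells (2500/well) treated 24 h at 37 °C; viability as intracellular ATP by CellTiter-Glo luminescence. Tetraoctylammonium bromide as positive control; AC50 from Hill-equation fits of qHTS concentration-response.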

[20] = Cell Viability - LYMP1-002 - Assay at 40 hr (AID 994); further: nearly all actives have a fitted effect of over 60% in size; further: potency means the concentration at half of the fitted maximal effect
In short: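 LYMP1-002 human lymphoblastoid cells (2500/well, complete medium) were treated with compounds for 40 hr at 37 C. Intracellular ATP was measured by CellTiter-Glo luminescence, and AC50 values came from Hill-equation fits of concentration-response data; tetraoctylammonium bromide was the positive control.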

Measured: Potency

Nc1nc(Cl)nc2c1ncn2[C@@H]1O[C@@H](CO)[C@@H](O)[C@H]1O
inactive: [1]

CC1(C)CCC(NC(=O)[C@H](N)CCC(=O)O)CC1
inactive: [1]

COc1cc([C@H](O)CO)ccc1O
inactive: [1]

CCCC[C@]1(C2CCCC2)Cc2cc(OCC(=O)O)c(Cl)c(Cl)c2C1=O
inactive: [1]

CNc1ncnc2c1ncn2[C@H]1C[C@@H](OP(=O)(O)O)[C@H](COP(=O)(O)O)O1
inactive: [1]

COc1cc([C@H](O)C(=O)O)ccc1O
inactive: [1]

Cc1ccccc1CNc1ncnc2c1ncn2[C@@H]1O[C@@H](CO)[C@H](O)[C@@H]1O
inactive: [1]

CCCC[S@@](=N)(=O)CC[C@@H](N)C(=O)O
inactive: [1]

COc1c2c(nc3ccccc13)O[C@@H]([C@@](C)(O)CO)C2
inactive: [1]

CN1[C@@H]2CC[C@H]1CC(NC(=O)c1nn(C)c3ccccc13)C2 (some centres not stated)
inactive: [1]

C=C(C)[C@@H]1CC=C(C(=O)O)CC1
inactive: [1]

Nc1c2c(nc3ccccc13)CCC[C@H]2O
inactive: [1]

Cc1ccc(C(=O)O[C@@H](C(=O)O)[C@@H](OC(=O)c2ccc(C)cc2)C(=O)O)cc1 (tested in a mixture with another compound)
inactive: [1]

C[C@H](N)C(=O)OC(C)(C)Cc1ccc(Cl)cc1
inactive: [1]

OC[C@@H]1O[C@@H](n2cnc3c(NC4CCCCC4)ncnc32)[C@@H](O)[C@H]1O
inactive: [1]

Nc1nc(Cl)nc2c1ncn2[C@@H]1O[C@@H](COP(=O)(O)OP(=O)(O)OP(=O)(O)O)[C@@H](O)[C@H]1O
inactive: [1]

COC(=O)[C@H](N)Cc1ccc(Cl)cc1
inactive: [1]

COc1cc2nc(N3CCN(C(=O)OCc4ccccc4)[C@H](C(=O)NC(C)(C)C)C3)nc(N)c2cc1OC
inactive: [1]

C[C@@H](C(=O)O)c1ccc(C[C@@H]2CCCC2=O)cc1
inactive: [1]

C=CCN1CCc2c(cc(O)c(O)c2Cl)[C@H](c2ccccc2)C1
inactive: [1]

N[C@H](CCCC(=O)O)C(=O)O
inactive: [1]

C[C@@H](COc1ccc(/C=C\c2ccccc2)cc1)[N+](C)(C)C
active: [1] 7.08 µM

COC(=O)[C@](C)(N)Cc1ccc(O)cc1
inactive: [1]

O[C@H](CN1CCN(c2cccc(Cl)c2)CC1)C(c1ccccc1)c1ccccc1
inactive: [1]

COc1cc2c(cc1O)CC[C@@H]1[C@@H]2CC[C@@]2(C)[C@H](O)CC[C@H]12
inactive: [1]

CSC(N)=NCCC[C@@H](N)C(=O)O
inactive: [1]

CC(C)(C)[C@@]1(O)CCN2C[C@@H]3c4ccccc4CCc4cccc(c43)[C@@H]2C1
inactive: [1]

CO/N=C(\C(=O)N[C@@H]1C(=O)N2C(C(=O)O)=C(CSc3nc(=O)c(O)nn3C)CS[C@@H]12)c1csc(N)n1
inactive: [1]

N.N.N.N.N.N.N.N.N.N.N.N.N.N.O.O.[Ru].[Ru].[Ru]
inactive: [1]

C[C@@H](CN1CCC(Cc2ccccc2)CC1)[C@H](O)c1ccc(O)cc1
active: [1] 7.08 µM

COc1ccc(CCN(C)CCC[C@@](C#N)(c2cc(OC)c(OC)c(OC)c2)C(C)C)cc1OC
inactive: [1]

COc1ccccc1OC[C@H](O)CN1CCN(CC(=O)Nc2c(C)cccc2C)CC1
inactive: [1]

COc1cc(-c2ccc(N=C=O)c(OC)c2)ccc1N=C=O
not listed: [1]
inactive: all other assays above

CC(C)S
not listed: [1]
inactive: all other assays above

Brc1ccc(-c2ccccc2)cc1
not listed: [1] | [13]
inactive: all other assays above

Nc1cc([N+](=O)[O-])ccc1O
not listed: [1]
inactive: all other assays above

Brc1cc(Oc2cc(Br)c(Br)c(Br)c2Br)c(Br)c(Br)c1Br
not listed: [1]
inactive: all other assays above

CCCCC(CC)COCCCN (configuration not stated)
not listed: [1]
inactive: all other assays above

Oc1cc(Cl)cc(Cl)c1Cl
not listed: [1]
inactive: all other assays above

CC(C)COC(=O)COc1cc(Cl)c(Cl)cc1Cl
not listed: [1]
inactive: all other assays above

CC1=C(/C=C/C(C)=C/C=C/C(C)=C/C=O)C(C)(C)CCC1
active: [2] 31.6 µM | [6] 31.6 µM | [11] 50.1 µM | [12] 50.1 µM | [13] 50.1 µM | [14] 39.8 µM | [15] 50.1 µM | [16] 50.1 µM | [17] 50.1 µM | [18] 50.1 µM | [19] 50.1 µM | [20] 50.1 µM

S=C(NC1CCCCC1)NC1CCCCC1
not listed: [1]
inactive: all other assays above

CC(C)(C)C(=O)C1C(=O)c2ccccc2C1=O
not listed: [1]
inactive: all other assays above

Nc1cc(C(=O)O)c(O)c(S(=O)(=O)O)c1
not listed: [1]
inactive: all other assays above

O=Nc1ccc(Nc2ccccc2)cc1
inactive: [3] | [4] | [5] | [7] | [8]

O=C1c2ccccc2C(=O)C1(O)O
active: [13] 50.1 µM | [14] 50.1 µM
not listed: [1]
inactive: all other assays above

C=CC1CO1 (configuration not stated)
not listed: [1]
inactive: all other assays above

Nc1ccc2c(c1)C(=O)c1ccccc1C2=O
active: [2] 31.6 µM
not listed: [1] | [8] | [18]
inactive: all other assays above
